Mcl1-Noxa inh: Mcl-1/Noxa binding inhibitors, primary screen, biochemical, TR-FRET, 1536-well; Induced myeloid leukemia cell differentiation protein Mcl-1 (Homo sapiens), Q07820; TR-FRET Mcl-1/Noxa peptide binding, 2 h; inhibition, % at 21.7 µM; 220,000 tested, 1.5% active; AID 1022, 2008;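 active means compounds that cut the protein-peptide binding signal by more than 50% relative to plate controls in a single-dose test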;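 further: His-tagged Mcl-1 with rhodamine Noxa BH3 peptide and terbium anti-His antibody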
Target sequence (Q07820 whole entry, looked up): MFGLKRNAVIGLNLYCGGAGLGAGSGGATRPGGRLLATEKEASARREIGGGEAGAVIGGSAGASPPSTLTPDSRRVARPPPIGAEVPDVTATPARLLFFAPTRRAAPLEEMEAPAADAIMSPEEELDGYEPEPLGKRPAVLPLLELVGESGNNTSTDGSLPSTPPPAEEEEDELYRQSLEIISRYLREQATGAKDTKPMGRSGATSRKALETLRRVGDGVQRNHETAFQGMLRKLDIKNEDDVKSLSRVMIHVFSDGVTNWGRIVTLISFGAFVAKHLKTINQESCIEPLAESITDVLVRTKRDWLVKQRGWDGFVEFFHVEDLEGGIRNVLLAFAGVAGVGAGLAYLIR
MCL1 BIM primary: inhibitors of MCL1 binding to BIM-BH3, primary screen, biochemical, fluorescence polarization. Induced myeloid leukemia cell differentiation protein Mcl-1 (Homo sapiens), Q07820. AID 2057, 2009. 320,000 tested, 0.68% active. GST-MCL1 / FITC-Bim-BH3 fluorescence polarization. inhibition, % at 10.9 µM;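 active means inhibition above the mean inhibition of all tested compounds plus 3 SD, set per campaign, cut at about 40% in these data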;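 further: higher means more loss of mP so more displacement of Bim peptide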
L929 necroptosis: inhibitors of zVAD-triggered necroptosis, primary screen, L929 cells | L929 zVAD necroptosis rescue, ATP luminescence, 24 h; with zVAD 60 µM | viability rescue, % at 10 µM | 220,000 tested, 0.38% active | AID 1377, 2008;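 active means activation, scaled between plate controls, above about 75%, limit read from the data; inactive means activation under that limit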
Mcl1 Bid PPI: Mcl-1/Bid binding inhibitors, primary screen, biochemical, TR-FRET, 1536-well; 220,000 tested, 0.97% active; TR-FRET Mcl-1/Bid-Dy647 peptide binding; inhibition, % at 21.7 µM; Induced myeloid leukemia cell differentiation protein Mcl-1 (Homo sapiens), Q07820;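 active means compounds that cut the binding signal by more than half at the single screening dose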;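 further: His-tagged Mcl-1 with europium anti-His antibody binding Bid BH3 peptide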
Mcl-1 Bim block: inhibitors of Bim peptide binding to Mcl-1, primary screen, biochemical, bead-based flow cytometry, multiplex | Induced myeloid leukemia cell differentiation protein Mcl-1 (Homo sapiens), Q07820 | inhibition, % at 10 µM | AID 1009, 2008 | Bim peptide-Mcl-1 binding | 190,000 tested, 0.1% active; in the data active means inhibition above about 40%
TNF death inh: inhibitors of TNF-alpha triggered necroptosis, primary screen, cell-based, Jurkat FADD-/-, single concentration | Jurkat FADD-/- TNF necroptosis rescue, ATP luminescence, 24 h; 0 = TNF only, 100 = no-TNF cells | activation (protection from cell death), % at 10 µM | 220,000 tested, 0.068% active;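 active means activation, meaning protection from cell death, of at least 50% relative to plate controls; inactive means activation below 50%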;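 further: necroptosis triggered by 40 ng/mL TNF-alpha added together with compound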
A number is an active result; . = inactive; / = no result given. Most compounds without a hit are left out; they make up all but 2.4% or so of the library.

SMILES	Mcl1-Noxa inh	MCL1 BIM primary	L929 necroptosis	Mcl1 Bid PPI	Mcl-1 Bim block	TNF death inh
Cc1nc2nc(-c3ccc(Cl)cc3)cn2nc1C	.	.	.	.	.	.
CCN(CC)CCCNC(=S)N(Cc1cccs1)Cc1cc2cc3c(cc2[nH]c1=O)OCCO3	59	.	.	.	.	.
CCOC(=O)c1ccc(NC(=O)c2ccccc2[N+](=O)[O-])cc1	.	.	.	.	.	.
CCOC(=O)c1c(C)oc2ccc(O)c(CN3CCCCC3)c12	.	.	.	.	.	.
Cc1cc(C)nc(N2CCN(S(=O)(=O)c3ccc(F)cc3)CC2)n1	/	.	/	/	/	/
Cc1ccc(NC(=O)C(=O)Nc2ccc(C)cn2)nc1	.	.	.	.	.	.
CCOC(=O)c1nc(C)sc1-c1ccnn1S(=O)(=O)c1ccccc1C(F)(F)F	.	.	.	.	/	.
Cc1ccc2sc(NNC(=O)c3cc(=O)c4ccccc4o3)nc2c1C	66.2	.	.	.	.	.
Cc1onc(-c2c(Cl)cccc2Cl)c1C(=O)NCCc1ccncc1	/	.	/	/	/	/
COc1ccc(/C=N/NC(=O)c2ccoc2C)cc1COc1c(C)cccc1C	.	.	.	.	.	.
O=[N+]([O-])c1cc(/C=N/n2c(-c3ccncc3)n[nH]c2=S)ccc1Cl	65	.	.	.	.	.
CC(NC(=O)C1CCN(C(=O)[C@@H]2Cc3ccccc3CN2)CC1)c1ccccc1 (stereo partly drawn)	/	.	/	/	/	/
Cc1nc(NC(=O)c2ccco2)sc1-c1csc(Nc2ccc(Cl)cc2)n1	62	.	.	.	.	.
CCN(CC)c1ccc(NC(=O)c2nc3nc(C)cc(C(F)F)n3n2)cc1	58	.	.	.	.	.
CCCNS(=O)(=O)c1ccc(OCC(=O)Nc2ccc3c(c2)OCO3)cc1	.	.	.	.	.	.
CCOC(=O)c1ccc(N/N=C/c2cc(Br)cc([N+](=O)[O-])c2O)cc1	61	.	.	.	.	.
COc1ccc(S(=O)(=O)Nc2ccccc2C(=O)N2CCCCC2)cc1C	/	.	/	/	/	/
COc1ccc(CCNC(=O)c2ccc3nc(-c4ccco4)c(-c4ccco4)nc3c2)cc1OC	99	.	.	.	.	.
CCOC(=O)C(/C(C)=N/NC(=O)C1CC1c1ccccc1)C(C)C (stereo not drawn)	.	.	.	.	.	.
COC(=O)c1ccc(N/N=C/c2cc([N+](=O)[O-])cc(OC)c2O)cc1	61	.	.	.	.	.
c1ccc2c(c1)nc(N1CCOCC1)c1nnnn12	.	.	.	.	.	.
COc1ccc2oc3ccccc3c(=O)c2c1	.	.	.	.	/	.
Cc1cc(O)c(S(=O)(=O)c2ccccc2)c(C)c1NS(=O)(=O)c1ccccc1	/	.	/	/	/	/
NC(=O)COC(=O)c1c2c(nc3ccccc13)CCC2	57	.	.	.	.	.
Cc1ccc(N2CC(C(=O)Nc3ccc(N(C)C)cc3)CC2=O)cc1C (stereo not drawn)	75.2	.	.	.	.	.
SMILES	Mcl1-Noxa inh	MCL1 BIM primary	L929 necroptosis	Mcl1 Bid PPI	Mcl-1 Bim block	TNF death inh
Oc1ccc(NC(=S)N=Nc2c(O)[nH]c3ccc(Br)cc23)cc1	57	/	.	.	.	.
COCCCn1c(=O)/c(=C\c2ccccc2OC(C)C)s/c1=C(/C#N)C(=O)Nc1ccc(C(=O)O)cc1	63	.	.	.	/	.
COCCN1C(=O)/C(=C2/C(=O)N(CC(=O)Nc3ccccc3Cl)c3ccccc32)SC1=S	/	.	/	/	/	/
CC(=O)Nc1cccc(NC(=O)C2CC(=O)N(C3CCCCC3)C2)c1 (stereo not drawn)	/	.	/	/	/	/
CCCOc1ccc(Cl)cc1/C=C1/C(=O)ON=C1C	/	.	/	/	/	/
CNC(=S)N(CCc1ccc(S(N)(=O)=O)cc1)C1CC(=O)N(c2ccccc2F)C1=O (stereo not drawn)	.	.	.	60.9	.	.
COc1ccc(CN(C(=O)c2cc(=O)c3ccccc3o2)C2CCS(=O)(=O)C2)cc1 (stereo not drawn)	/	.	/	/	/	/
C(=C\c1nnc2c3ccccc3ncn12)/c1ccccc1	.	.	.	.	.	.
CCn1c(SCC(=O)Nc2nc3ccc(C)cc3s2)nc2c(c1=O)SC(C)C2 (stereo not drawn)	.	.	.	56	.	.
CCC(CC)C(=O)Nc1cccc(S(=O)(=O)c2cccc(NC(=O)C(CC)CC)c2)c1	.	.	.	.	44	.
O=C(O)c1cc(N/N=C/c2ccc(N3CCOCC3)s2)ccc1Cl	85.9	.	.	.	.	.
NC1=NC(=O)/C(=C/c2cn(CCC(=O)O)nc2-c2ccc(Cl)cc2)S1	72.5	.	.	.	.	.
Cc1cc(NC(=O)C2COc3ccccc3O2)no1 (stereo not drawn)	.	.	.	.	.	90.4
S=C(NC1CCCCC1)N1CCN(C2CCCCC2)CC1	.	.	.	.	.	.
COc1ccc2c3c([nH]c2c1)C1CC2C(CC(O)C(OC)C2C(=O)O)CN1CC3 (stereo not drawn)	.	40.6	.	.	/	.
O=C(CCN1C(=O)/C(=C/c2ccccc2)SC1=S)NC1CCS(=O)(=O)C1 (stereo not drawn)	/	.	/	/	/	/
COc1ccc(CCNc2nc(-c3sc(N)nc3C)cs2)cc1OC	.	.	.	.	.	.
CCCCC(=O)Nc1ccc(C(=O)N2CCC(C(=O)OCC)CC2)cc1	.	.	.	.	64	.
Cc1c(C(=O)N/N=C/c2ccc(O)c(Br)c2)sc(N)c1C#N	72	.	76	.	.	.
CN(C)c1ccc(-c2nnc(-c3ccc(S(=O)(=O)C(F)F)cc3)o2)cc1	.	.	.	72.7	.	.
N#CCCn1cc(/C=C/C(=O)O)c(-c2ccc(F)cc2)n1	.	.	.	.	.	.
Cc1csc(NC(=O)C2CCN(S(=O)(=O)c3cccs3)CC2)n1	.	.	.	84.4	.	.
Cc1noc(C)c1CN1C(=O)NC(Cc2ccccc2)(Cc2ccccc2)C1=O	.	.	.	.	40	.
COc1ccc(/C=N/NC(=O)c2cccc([N+](=O)[O-])c2)cc1OC	.	.	.	.	.	.
O=C(O)CNC(=O)/C(=C/c1ccco1)NC(=O)/C=C/c1ccccc1	.	.	.	.	.	.
SMILES	Mcl1-Noxa inh	MCL1 BIM primary	L929 necroptosis	Mcl1 Bid PPI	Mcl-1 Bim block	TNF death inh
COc1ccc(N)c2c1OCCC2=O	57	.	.	.	.	.
Oc1ccc2ccccc2c1N=Nc1ccccn1	.	.	.	.	.	.
COCCn1cc(C(=O)N2CCC(C)CC2)c2c3ccccc3n(C)c2c1=O	.	.	.	95	.	.
CSc1cccc(NC(=O)COC(=O)c2ccccn2)c1	/	.	/	/	/	/
COc1ccc(-c2ccc(NC(=O)c3ccco3)cc2)nn1	/	.	/	/	/	/
O=C1NNC(c2ccccc2)=N/C1=C\c1ccco1	65.0	.	.	.	/	.
O=C(CCNC(=O)N1CC(=O)Nc2ccccc21)Nc1ccc(Br)cc1F	/	.	/	/	/	/

Bioassay records (PubChem BioAssay)
